Source: PubChem BioAssay (NCATS)
Records with an inconclusive call do not appear. Active and inactive are the calls of the source. Calls come from the whole dose curve.

Key:
[1] = Primary qHTS for inhibitors of SARS-S pseudo-typed particle cell entry (AID 1479145); conditions: outcome: dose series up to 57.1 µM unless noted; note: nearly all actives have a fitted effect of over 45% in size; for activity change, negative = inhibition: % is set by controls: 0 for no effect and ±100 for the full control effect
[2] = Primary qHTS for Huh7 cytotoxicity: counterscreen for inhibitors of MERS-S pseudotyped particle cell entry (AID 1479147); conditions: outcome: dose series up to 57.1 µM unless noted
[3] = Primary qHTS for inhibitors of MERS-S pseudo-typed particle cell entry (AID 1479149); conditions: outcome: dose series up to 57.1 µM unless noted; note: nearly all actives have a fitted effect of over 60% in size; for activity change, negative = inhibition: % is set by controls: 0 for no effect and ±100 for the full control effect
[4] = Primary qHTS for Vero E6 cytotoxicity: counterscreen for inhibitors of SARS-S pseudo-typed particle cell entry (AID 1479150); conditions: outcome: dose series up to 57.1 µM unless noted; for activity change, negative = cytotoxicity: % is set by controls: 0 for no effect and ±100 for the full control effect
[5] = Cytotoxicity counterscreen for inhibitors of SARS-CoV-2 cell entry (AID 1645845); conditions: outcome: dose series up to 57.1 µM unless noted; note: nearly all actives have a fitted effect of over 50% in size; for activity change, negative = cytotoxicity: % is set by controls: 0 for no effect and ±100 for the full control effect
How it was run: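 Counterscreen run in the same HEK293-ACE2 line as the pseudotyped-particle entry assay, without particles. Viability after 48 h at 37 C was read as ATP luminescence, scaled between cell-containing and cell-free wells.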

[6] = Primary qHTS to identify inhibitors of SARS-CoV-2 cell entry (AID 1645846); conditions: SARS-CoV-2 pseudovirus cell entry assay, luminescence; activity change, negative = inhibition: at 57.1 µM (top of the series) unless noted; note: nearly all actives have a fitted effect of over 45% in size
How it was run: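 Data are normalized to wells receiving SARS-CoV-2-S pseudoparticles and those given bald particles. Entry signal was luciferase luminescence in stable hACE2 Expi293F cells, 48 hr post-infection, after 1 hr compound pretreatment.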

CCCC1C(=O)N2C(N(C)C)=Nc3ccc(C)cc3N2C1=O (stereo not given)
inactive: Potency [1] | Potency [2] | Potency [3] | Potency [4] | Potency [5]
2.29% [at 114 µM]: activity change, negative = inhibition [6]

CC(C)(C)NCC(O)COc1ccccc1C#N (stereo not given)
-9.12%: activity change, negative = inhibition [6]
inactive: Potency [1] | Potency [2] | Potency [3] | Potency [4] | Potency [5]

C=CCOc1ccc(CC(=O)O)cc1Cl
inactive: Potency [1] | Potency [2] | Potency [3] | Potency [4] | Potency [5]
-9.87% [at 114 µM]: activity change, negative = inhibition [6]

CCCCCCCCCCCCCC(=O)OCC(COP(=O)([O-])OCC[N+](C)(C)C)OC(=O)CCCCCCCCCCCCC (stereo not given)
-12.7%: activity change, negative = inhibition [6]
inactive: Potency [1] | Potency [2] | Potency [3] | Potency [4] | Potency [5]

CN1CC(O)c2cc(N=NC(N)=O)c(O)cc21 (stereo not given)
-20%: activity change, negative = inhibition [6]
inactive: Potency [1] | Potency [2] | Potency [3] | Potency [4] | Potency [5]

CC(C)(S)C(=O)N[C@@H](CS)C(=O)O
inactive: Potency [1] | Potency [2] | Potency [3] | Potency [4] | Potency [5]
-16.1%: activity change, negative = inhibition [6]

Cc1cc(Nc2ncc(Cl)c(Nc3ccccc3S(=O)(=O)C(C)C)n2)c(OC(C)C)cc1C1CCNCC1
-32%: activity change, negative = inhibition [6]
inactive: Potency [1] | Potency [2] | Potency [3] | Potency [4] | Potency [5]

CCCCC(=O)O
inactive: Potency [1] | Potency [2] | Potency [3] | Potency [4] | Potency [5]
-20.8%: activity change, negative = inhibition [6]

Cn1cc(OCC(O)CNC(C)(C)C)c2ccccc2c1=O (stereo not given)
-17.6%: activity change, negative = inhibition [6]
inactive: Potency [1] | Potency [2] | Potency [3] | Potency [4] | Potency [5]

C[C@]12CCC3=C4CCC(=O)C=C4CC[C@H]3[C@@H]1CC[C@@]2(O)CC#N
inactive: Potency [1] | Potency [2] | Potency [3] | Potency [4] | Potency [5]
-3.65%: activity change, negative = inhibition [6]

O=C(O)CCCN1CCC(O[C@@H](c2ccc(Cl)cc2)c2ccccn2)CC1
-17.2%: activity change, negative = inhibition [6]
inactive: Potency [1] | Potency [2] | Potency [3] | Potency [4] | Potency [5]

C[S+](CC[C@H](N)C(=O)O)C[C@H]1O[C@@H](n2cnc3c(N)ncnc32)[C@H](O)[C@H]1O (stereo not given in full)
inactive: Potency [1] | Potency [2] | Potency [3] | Potency [4] | Potency [5] | Potency [6]

CCCCCCCCCCCCCCCCCC(=O)[O][Al]
inactive: activity change, negative = inhibition [1] -36% [at 5.34 µM] | activity change, negative = cytotoxicity [2] -3.61% [at 5.34 µM] | outcome [3] inactive [at 5.34 µM] | activity change, negative = cytotoxicity [4] -0.388% [at 5.34 µM] | activity change, negative = cytotoxicity [5] 0.759% [at 5.25 µM] | outcome [6] inactive [at 5.25 µM]

O=[N+]([O-])O[C@@H]1CO[C@H]2[C@@H]1OC[C@@H]2O
inactive: Potency [1] | Potency [2] | Potency [3] | Potency [4] | Potency [5]
-29.2% [at 114 µM]: activity change, negative = inhibition [6]

C=C(C)C1CC=C(C)CC1 (stereo not given)
-21.4% [at 114 µM]: activity change, negative = inhibition [6]
inactive: Potency [1] | Potency [2] | Potency [3] | Potency [4] | Potency [5]

C[C@@H](O)[C@H]1C(=O)N2C(C(=O)[O-])=C(SC3Cn4cnc[n+]4C3)[C@H](C)[C@H]12 (stereo not given in full)
-12.2% [at 11.3 µM]: activity change, negative = inhibition [6]
inactive: activity change, negative = inhibition [1] -18.9% [at 11.4 µM] | outcome [2] inactive [at 11.4 µM] | activity change, negative = inhibition [3] -3.17% [at 11.4 µM] | activity change, negative = cytotoxicity [4] 4.16% [at 11.4 µM] | outcome [5] inactive [at 11.3 µM]

Cc1cccc(C)c1NC(=O)C1CCCCN1C (stereo not given)
-22.7%: activity change, negative = inhibition [6]
inactive: Potency [1] | Potency [2] | Potency [3] | Potency [4] | Potency [5]

C[C@@H]1C[C@H]2[C@@H]3CCC4=CC(=O)C=C[C@]4(C)[C@@]3(F)[C@@H](O)C[C@]2(C)[C@@]1(O)C(=O)COP(=O)(O)O
inactive: outcome [1] inactive [at 11.4 µM] | outcome [2] inactive [at 11.4 µM] | outcome [3] inactive [at 11.4 µM] | outcome [4] inactive [at 11.4 µM] | outcome [5] inactive [at 11.3 µM] | outcome [6] inactive [at 11.3 µM]

CN1C(=O)[C@]23C[C@H]4C(C)(C)[C@]5(CNc6c5ccc5c6OC=CC(C)(C)O5)C[C@@]41CN2CC[C@@]3(C)O
inactive: Potency [1] | Potency [2] | Potency [3] | Potency [4] | Potency [5] | Potency [6]

CC(/C=C1\SC(=S)N(CC(=O)O)C1=O)=C\c1ccccc1
inactive: Potency [1] | Potency [2] | Potency [3] | Potency [4] | Potency [5] | Potency [6]

OC[C@H]1OC(O)C[C@@H](O)[C@@H]1O (stereo not given in full)
inactive: Potency [1] | Potency [2] | Potency [3] | Potency [4] | Potency [5]
-11.1%: activity change, negative = inhibition [6]

CC[C@H]1[C@@H](O)[C@@H]2[C@H](CC[C@]3(C)[C@@H]([C@H](C)CCC(=O)O)CC[C@@H]23)[C@@]2(C)CC[C@@H](O)C[C@@H]12
-6.18%: activity change, negative = inhibition [6]
inactive: Potency [1] | Potency [2] | Potency [3] | Potency [4] | Potency [5]

Nc1c(CC(=O)O)cccc1C(=O)c1ccccc1
inactive: Potency [1] | Potency [2] | Potency [3] | Potency [4] | Potency [5] | Potency [6]

N#C[C@@H]1CCCN1C(=O)CNC12CC3CC(CC(O)(C3)C1)C2
inactive: Potency [1] | Potency [2] | Potency [3] | Potency [4] | Potency [5] | Potency [6]

C=CC1=C(C(=O)O)N2C(=O)[C@@H](NC(=O)/C(=N\OCC(=O)O)c3csc(N)n3)[C@H]2SC1
-7.67%: activity change, negative = inhibition [6]
inactive: Potency [1] | Potency [2] | Potency [3] | Potency [4] | Potency [5]

CCCCN=C(N)NC(=N)N
inactive: outcome [1] inactive [setting not given] | outcome [2] inactive [setting not given] | outcome [3] inactive [setting not given] | outcome [4] inactive [setting not given] | outcome [5] inactive [setting not given] | outcome [6] inactive [setting not given]

CN(Cc1ccccc1)C(=O)[C@H](NC(=O)c1cc2cc(NC(=O)c3ccccc3-c3ccc(C(F)(F)F)cc3)ccc2n1C)c1ccccc1
inactive: Potency [1] | Potency [2] | Potency [3] | Potency [4] | Potency [5]
-7.12%: activity change, negative = inhibition [6]

NC(=S)NS(=O)(=O)c1ccc(N)cc1
-18.4%: activity change, negative = inhibition [6]
inactive: Potency [1] | Potency [2] | Potency [3] | Potency [4] | Potency [5]

CC(CCc1ccc(O)cc1)NCC(O)c1ccc(O)cc1 (stereo not given)
inactive: Potency [1] | Potency [2] | Potency [3] | Potency [4] | Potency [5] | Potency [6]

CS(=O)(=O)n1cc2c(n1)CN([C@H]1CO[C@H](c3cc(F)ccc3F)[C@@H](N)C1)C2
inactive: Potency [1] | Potency [2] | Potency [3] | Potency [4] | Potency [5]
-25.8%: activity change, negative = inhibition [6]

C[C@H]1C[C@@H]2[C@H]([C@@H](O)C[C@@]3(C)[C@H]2CC[C@]3(O)C(=O)COC(=O)CCC(=O)O)[C@@]2(C)C=CC(=O)C=C12
-18.6%: activity change, negative = inhibition [6]
inactive: Potency [1] | Potency [2] | Potency [3] | Potency [4] | Potency [5]

O=S(=O)(O)Oc1ccc(C(c2ccc(OS(=O)(=O)O)cc2)c2ccccn2)cc1
inactive: Potency [1] | Potency [2] | Potency [3] | Potency [4] | Potency [5] | Potency [6]

CC(=O)O[C@H]1CC[C@@]2(C)C(=CC[C@H]3[C@@H]4CC[C@H](C(C)=O)[C@@]4(C)CC[C@@H]32)C1
-16.3%: activity change, negative = inhibition [6]
inactive: Potency [1] | Potency [2] | Potency [3] | Potency [4] | Potency [5]

CCC=CCC=CCC=CCCCCCCCC(=O)O
inactive: Potency [1] | Potency [2] | Potency [3] | Potency [4] | Potency [5] | Potency [6]

NC[C@@H]1CC[C@@H](N)[C@@H](O[C@H]2[C@H](O)[C@@H](O[C@H]3O[C@H](CO)[C@@H](O)[C@H](N)[C@H]3O)[C@H](N)C[C@@H]2N)O1
-17.7% [at 27.1 µM]: activity change, negative = inhibition [6]
inactive: Potency [1] | Potency [2] | Potency [3] | Potency [4] | Potency [5]

CCC(=O)NC[C@@H]1C[C@H]1c1cccc2c1CCO2
-21.9%: activity change, negative = inhibition [6]
inactive: Potency [1] | Potency [2] | Potency [3] | Potency [4] | Potency [5]

Nc1c(Br)cc(Br)cc1CNC1CCC(O)CC1 (stereo not given)
-18.6%: activity change, negative = inhibition [6]
inactive: Potency [1] | Potency [2] | Potency [3] | Potency [4] | Potency [5]

O=C(O)[C@@H]1C(=CCO)O[C@@H]2CC(=O)N12
inactive: Potency [1] | Potency [2] | Potency [3] | Potency [4] | Potency [5] | Potency [6]

CC(C)(C)CC(=O)OCC(=O)[C@@]12OC(C)(C)O[C@@H]1C[C@H]1[C@@H]3CCC4=CC(=O)C=C[C@]4(C)[C@@]3(F)[C@@H](O)C[C@@]12C
inactive: Potency [1] | Potency [2] | Potency [3] | Potency [4] | Potency [5]
-18.4%: activity change, negative = inhibition [6]

CCNC(=O)CCC/C=C\C[C@@H]1[C@@H](/C=C/[C@@H](O)CCc2ccccc2)[C@H](O)C[C@@H]1O
inactive: Potency [1] | Potency [2] | Potency [3] | Potency [4] | Potency [5]
-19.7%: activity change, negative = inhibition [6]
